Source: PubChem BioAssay
This is a sample that favours compounds with a hit; in the whole collection about 12% have one here.
m-calpain inh: inhibitors of pig calpain II, primary screen, biochemical, fluorogenic peptide substrate, 1536-well; purified calpain II, 30 min; inhibition, % at 16 µM; AID 1236, 2008; hit rate 0.37% among 220,000;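 active = inhibition above about 50%, limit read from the data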
KCC2 mod: KCC2 cotransporter modulators, thallium flux, primary screen, cell-based, HEK293 KCC2, FluoZin-2 fluorescence, MLSMR; hit rate 2.2% among 190,000; AID 1456, 2008; B-score of Tl+ flux slope (higher = more flux/activation; lower = inhibition) at 10 µM; Solute carrier family 12 member 5 (Homo sapiens), Q9H2X9; KCC2 cells, thallium flux FluoZin-2 fluorescence;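 active = thallium flux slope and its plate-corrected score both differing from the plate sample mean at a set confidence after two filtering rounds, in either direction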;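 note: slope of fluorescence scaled to starting intensity during 10 to 20 s after thallium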
ROMK mod: ROMK potassium channel modulators, primary screen, cell-based, thallium flux, MLSMR library; B-score at 10 µM; hit rate 2% among 130,000; Tet-inducible ROMK, thallium flux fluorescence; actives lie on both sides;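 active = signal ratio slope over the read window, or its plate-corrected B-score, at least 3 SD from the plate mean, either direction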;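 note: B-score of the F/F0 ratio slope over 7 to 12 s after thallium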
Target sequence (P48048 whole entry, looked up): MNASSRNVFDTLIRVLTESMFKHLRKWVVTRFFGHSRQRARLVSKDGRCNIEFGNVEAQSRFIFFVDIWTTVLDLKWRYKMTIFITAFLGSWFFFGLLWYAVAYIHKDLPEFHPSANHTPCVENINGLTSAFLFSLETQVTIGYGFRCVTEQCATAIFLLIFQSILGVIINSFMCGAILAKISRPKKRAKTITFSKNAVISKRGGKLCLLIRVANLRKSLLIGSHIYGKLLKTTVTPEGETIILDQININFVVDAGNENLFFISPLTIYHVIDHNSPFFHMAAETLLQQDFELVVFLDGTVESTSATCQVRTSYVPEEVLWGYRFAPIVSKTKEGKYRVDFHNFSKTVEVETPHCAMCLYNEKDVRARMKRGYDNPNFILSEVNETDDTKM
L major viab: Leishmania major promastigote growth inhibition, primary screen; hit rate 9% among 200,000; inhibition, % at 10 µM; Leishmania major promastigotes, resazurin fluorescence viability; in the data active = inhibition above about 50%;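 note: promastigotes grown with compound for 44 hours at 28 °C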
WT yeast gro inh: growth inhibition of WT strain, primary screen, mitochondrial fusion inhibitor project, WT and mutant strains, chemical genetic | mitochondrial fusion phenotypic screen | AID 1362, 2008 | inhibition, % at 10 µM | hit rate 2.1% among 190,000; in the data active = inhibition above about 58%; tested in S. cerevisiae
KCC2 secondary: KCC2 modulators in sodium-free buffer, confirmation, cell-based, HEK293 KCC2, thallium flux, secondary assay; shares compounds with KCC2 mod; FluoZin2 fluorescence; active compounds read high; normalised thallium flux (F/F0 slope) at 10 µM; hit rate 15% among 3,700;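 active = thallium flux slope above the same plate's solvent-only control mean plus 3 SD; inconclusive = the two replicate wells disagree; inactive = no significant difference from solvent-only control wells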
KCC2 bumet counter: thallium flux persisting under bumetanide in KCC2 cells, confirmation, counter-screen for KCC2 modulator project, cell-based, HEK293 KCC2, FluoZin2, secondary assay 3; shares compounds with KCC2 mod; HEK293-KCC2 + bumetanide/ouabain; active compounds read high; normalized thallium flux at 10 µM; hit rate 49% among 3,700; AID 1714, 2009;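 active = thallium entry rate above the same plate's blocked-transporter control wells by more than 3 SD; inconclusive = the two repeat wells disagree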;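 note: raw slope of fluorescence over initial fluorescence between 10 and 20 s after thallium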
KCC2 sec2: KCC2 modulators without ouabain present, confirmation, cell-based, HEK293 KCC2, thallium flux, FluoZin2, secondary assay 2 | hit rate 23% among 3,700 | thallium flux FluoZin2 fluorescence; actives lie on both sides; F/F0 rise rate, 10–20 s post-thallium | AID 1715, 2009 | normalized thallium flux at 10 µM | shares compounds with KCC2 mod;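 active = thallium flux slope more than 3 SD above or below the plate's solvent-only control mean, mostly below; inconclusive = the two repeat wells disagreed; inactive = no significant shift from solvent-only controls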
HEK counter1: thallium flux modulation in parental HEK cells, confirmation, counter-screen for KCC2 modulator project, cell-based, counterscreen 1. HEK293 parental cells, thallium flux FluoZin2, ouabain; baseline-ratio fluorescence slope, 10–20 s after thallium. shares compounds with KCC2 mod. thallium flux rate (normalised fluorescence) at 10 µM. hit rate 46% among 3,700. AID 1716, 2009;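 active = thallium flux rate significantly above the same plate's solvent-only control wells, beyond their mean plus 3 SD; inconclusive = the two replicate wells gave conflicting results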
KCC2 ouabain: KCC2 inhibitors and activators, ouabain retest, confirmation, HEK-KCC2 cells; HEK293-KCC2, thallium flux FluoZin2 fluorescence; bidirectional: low = inhibitor, high = activator; hit rate 48% among 3,700; shares compounds with KCC2 mod; raw Tl+ flux slope (below DMSO = inhibition, above = activation) at 10 µM;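 active = thallium flux slope beyond 3 SD from same-plate DMSO control mean in most replicates, usually higher, sometimes lower; inconclusive = repeat tests gave conflicting results; inactive = no significant difference from controls in most replicates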;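 note: slope of initial-normalized fluorescence between seconds 10 and 20 after thallium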
HEK counter2: native HEK Tl+ uptake effects, second counter-screen – HEK cells, counterscreen 2, counter-screen for KCC2 modulator project, confirmation. shares compounds with KCC2 mod. HEK293 parental, thallium flux FluoZin-2 fluorescence slope. thallium flux slope at 10 µM. hit rate 33% among 3,700. AID 1718, 2009;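 active = thallium flux slope above the same plate's solvent-control mean plus 3 SD in both duplicate wells; inconclusive = duplicate wells that disagreed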;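 note: run without ouabain in cells lacking the KCC2 cotransporter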
Each line names hits and unclear results; the compound was inactive in the other large screens (follow-up assays come after a bar, where shown).

CN(NS(=O)(=O)c1ccc(Br)cc1)c1nc(C(F)(F)F)nc2ccccc12	KCC2 mod -3.8, WT yeast gro inh 77 (no result: ROMK mod) | KCC2 secondary inactive | KCC2 bumet counter inactive | KCC2 sec2 inactive | HEK counter1 inactive | KCC2 ouabain 0.018 | HEK counter2 inactive
CC(C)Cn1c(-c2csc3ccccc23)n[nH]c1=S	KCC2 mod 4.85 (no result: ROMK mod) | KCC2 secondary inactive | KCC2 bumet counter 0.0192 | KCC2 sec2 inactive | HEK counter1 0.0178 | KCC2 ouabain inconclusive | HEK counter2 0.0147
CCc1cc2c(cc3c(=O)n(CC(=O)N4CCN(c5ccccn5)CC4)nc(CC)n32)s1	none (no result: KCC2 mod) | KCC2 secondary inactive | KCC2 bumet counter inactive | KCC2 sec2 inactive | HEK counter1 inactive | KCC2 ouabain inactive | HEK counter2 inactive
O=C(Nc1ccc(Cl)c(Cl)c1)N(CCCN1CCOCC1)Cc1cccs1	KCC2 mod -3 (no result: ROMK mod) | KCC2 secondary inactive | KCC2 bumet counter inactive | KCC2 sec2 inactive | HEK counter1 inactive | KCC2 ouabain inactive | HEK counter2 inactive
Cc1nc(SC2CC(=O)N(c3ccccc3)C2=O)nc2c1CCCC2 (centres undefined)	none (no result: KCC2 mod) | KCC2 secondary inactive | KCC2 bumet counter inactive | KCC2 sec2 0.026 | HEK counter1 inconclusive | KCC2 ouabain 0.016 | HEK counter2 inactive
CCOc1ccc(CN(C(=O)c2oc3ccccc3c2C)C2CCS(=O)(=O)C2)cc1 (centres undefined)	none (no result: ROMK mod) | KCC2 secondary inactive | KCC2 bumet counter inactive | KCC2 sec2 inactive | HEK counter1 inactive | KCC2 ouabain inactive | HEK counter2 inactive
CCCCN(C)S(=O)(=O)c1ccc(C(=O)N(CCN(C)C)c2nc3ccc(C)cc3s2)cc1	none
Cc1c(Cl)cccc1NC(=S)N=Nc1c(O)n(CN2CCOCC2)c2ccccc12	KCC2 mod 47.8, L major viab 98.1 | KCC2 secondary 0.0162 | KCC2 bumet counter 0.0516 | KCC2 sec2 inactive | HEK counter1 0.0383 | KCC2 ouabain 0.0559 | HEK counter2 0.0134
Cc1cnc(C(=O)OCC(=O)N(C(C)C)C(C)C)cn1	none (no result: ROMK mod)
CC1CCN(C(=S)Nc2ccc(F)cc2)CC1	none (no result: ROMK mod)
O=C(C1CCCN(S(=O)(=O)c2cccc3nsnc23)C1)N1CCc2ccccc21 (centres undefined)	none (no result: KCC2 mod) | KCC2 secondary inactive | KCC2 bumet counter inactive | KCC2 sec2 inactive | HEK counter1 inconclusive | KCC2 ouabain inactive | HEK counter2 inactive
Cn1c(N2CCOCC2)c(/C=N/O)c2ccccc21	none
CC/C(=N\NC(=S)Nc1cccc(C)c1)c1ccccc1	KCC2 mod 34.4, WT yeast gro inh 71.2 | KCC2 secondary 0.021 | KCC2 bumet counter 0.1 | KCC2 sec2 inactive | HEK counter1 inconclusive | KCC2 ouabain 0.0666 | HEK counter2 0.0277
S=C(NCc1ccco1)Nc1ccc(Br)cc1Cl	KCC2 mod 4.01 | KCC2 secondary inactive | KCC2 bumet counter 0.0105 | KCC2 sec2 inactive | HEK counter1 0.00926 | KCC2 ouabain inactive | HEK counter2 inconclusive
CCOC(=O)c1sc(-c2cccc(C(F)(F)F)c2)nc1O	KCC2 mod 8.14 (no result: ROMK mod, L major viab, WT yeast gro inh) | KCC2 secondary inactive | KCC2 bumet counter 0.015 | KCC2 sec2 inactive | HEK counter1 0.012 | KCC2 ouabain inconclusive | HEK counter2 0.0135
CC(C)(C)c1ccc(-c2n[nH]c(=S)n2/N=C/c2ccncc2)cc1	KCC2 mod 5.6 | KCC2 secondary inactive | KCC2 bumet counter 0.018 | KCC2 sec2 inactive | HEK counter1 0.013 | KCC2 ouabain inconclusive | HEK counter2 inactive
C=CCn1c(O)c(N=NC(=S)Nc2ccccc2F)c2ccccc21	KCC2 mod 107, L major viab 96.4 | KCC2 secondary 0.0364 | KCC2 bumet counter 0.136 | KCC2 sec2 0.0503 | HEK counter1 inconclusive | KCC2 ouabain 0.0888 | HEK counter2 0.0277
COc1ccc(Cc2nc3ccc(S(=O)(=O)N4CCOCC4)cc3[nH]2)cc1OC	none (no result: ROMK mod)
CC(=O)c1c(C)[nH]c(C(=O)OCc2ccccc2)c1C	none
COc1cc(CNC2CCCC2)cc(OC)c1OC	none
COc1ccc(CNC(=O)/C=C/c2ccccc2[N+](=O)[O-])cc1	none
Cc1nn(-c2ccccc2)nc1C(=O)c1c(C)[nH]n(-c2ccccc2)c1=O	KCC2 mod 10.7 (no result: L major viab, WT yeast gro inh) | KCC2 secondary 0.0148 | KCC2 bumet counter 0.0285 | KCC2 sec2 inactive | HEK counter1 inconclusive | KCC2 ouabain 0.0335 | HEK counter2 inconclusive
Cc1cccc(-n2c(-c3csc4ccccc34)n[nH]c2=S)c1	KCC2 mod 17.1, WT yeast gro inh 64.2 (no result: ROMK mod) | KCC2 secondary 0.0128 | KCC2 bumet counter 0.0694 | KCC2 sec2 inactive | HEK counter1 0.0256 | KCC2 ouabain 0.0549 | HEK counter2 inconclusive
CN1c2ccccc2C(O)=C(C(=S)Nc2ccc(Cl)cc2)S1(=O)=O	none (no result: KCC2 mod, ROMK mod) | KCC2 secondary inactive | KCC2 bumet counter 0.021 | KCC2 sec2 inactive | HEK counter1 0.017 | KCC2 ouabain inconclusive | HEK counter2 0.021
O=C(CCC1CCCC1)Nc1ccc([N+](=O)[O-])cn1	none (no result: ROMK mod)
CC(=O)C1=C(C)NC(SCC(=O)c2ccc(Cl)cc2)=C(C#N)C1CC(C)C (centres undefined)	none
N/C(CC(=O)Nc1ccc(F)cc1)=N\O	none
COc1ccc(S(=O)(=O)N(C)C)cc1NC(=O)CSc1nnc(-c2cccnc2)o1	none
O=C(Nc1ccc(CN2CCOCC2)cc1)c1cc2ccccc2o1	none (no result: ROMK mod)
CN1CCN(S(=O)(=O)c2ccc(N3CCN(S(=O)(=O)/C=C/c4ccccc4)CC3)nc2)CC1	none (no result: ROMK mod)
CCC1(c2ccc(Cl)cc2)NC(=S)N(c2ccc(C)cc2)N1 (centres undefined)	KCC2 mod 51.5, WT yeast gro inh 67.8 | KCC2 secondary 0.0406 | KCC2 bumet counter 0.0959 | KCC2 sec2 inconclusive | HEK counter1 0.083 | KCC2 ouabain 0.0744 | HEK counter2 0.0278
